Reference: PMC5700166

How the values were obtained:
Experiment in all cases: protein-binding microarray (PBM); PBM: ~300 nM protein, 6 mM HEPES pH 7.8, 80 mM KCl, 0.5 mM EDTA, 0.5 mM EGTA, 6% glycerol, 35 ng/ul poly-dIdC, 1% milk, 1 h, room temperature; Ap Aiptasia and Nv Nematostella (sea anemones) / Co Capsaspora / Aq Amphimedon (sponge) / Dm Drosophila / Hu human; RHD is the Rel homology domain; high values mean tight binding
Settings in all cases: dsDNA, one strand shown
GST-Ap-NF-kB RHD = target: T1, GST-Ap-NF-kB RHD (Exaiptasia pallida (Aiptasia), UniProt A0A913YAJ5 2-422)
T1 sequence: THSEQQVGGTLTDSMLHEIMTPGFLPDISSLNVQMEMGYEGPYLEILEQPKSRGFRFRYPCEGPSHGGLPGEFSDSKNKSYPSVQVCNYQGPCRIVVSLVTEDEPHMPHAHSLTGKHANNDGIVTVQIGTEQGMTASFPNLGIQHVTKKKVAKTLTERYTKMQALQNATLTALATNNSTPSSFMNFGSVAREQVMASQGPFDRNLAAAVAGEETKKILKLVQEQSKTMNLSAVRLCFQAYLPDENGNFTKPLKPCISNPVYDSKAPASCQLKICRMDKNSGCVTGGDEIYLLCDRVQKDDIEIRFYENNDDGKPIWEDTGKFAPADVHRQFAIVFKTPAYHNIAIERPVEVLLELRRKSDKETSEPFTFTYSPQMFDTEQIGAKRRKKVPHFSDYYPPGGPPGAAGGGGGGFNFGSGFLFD

[1] = target: T2, GST-Nv-NF-kB (Cys allele) (Nematostella vectensis, UniProt E5G601 2-411)
T2 sequence: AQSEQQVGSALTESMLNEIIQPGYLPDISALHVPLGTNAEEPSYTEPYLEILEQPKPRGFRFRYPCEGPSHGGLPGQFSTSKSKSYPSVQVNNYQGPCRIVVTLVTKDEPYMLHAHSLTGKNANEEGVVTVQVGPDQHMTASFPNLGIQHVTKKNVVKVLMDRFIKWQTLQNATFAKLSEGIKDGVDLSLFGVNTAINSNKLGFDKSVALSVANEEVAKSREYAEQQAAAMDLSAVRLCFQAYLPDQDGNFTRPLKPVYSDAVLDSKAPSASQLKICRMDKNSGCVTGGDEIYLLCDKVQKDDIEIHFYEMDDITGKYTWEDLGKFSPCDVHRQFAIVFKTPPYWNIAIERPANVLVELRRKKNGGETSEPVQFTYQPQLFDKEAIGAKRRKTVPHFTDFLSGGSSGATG

GST-Co-NF-kB = target: T3, GST-Co-NF-kB (Capsaspora owczarzaki, UniProt F1ARL5 200-546)
T3 sequence: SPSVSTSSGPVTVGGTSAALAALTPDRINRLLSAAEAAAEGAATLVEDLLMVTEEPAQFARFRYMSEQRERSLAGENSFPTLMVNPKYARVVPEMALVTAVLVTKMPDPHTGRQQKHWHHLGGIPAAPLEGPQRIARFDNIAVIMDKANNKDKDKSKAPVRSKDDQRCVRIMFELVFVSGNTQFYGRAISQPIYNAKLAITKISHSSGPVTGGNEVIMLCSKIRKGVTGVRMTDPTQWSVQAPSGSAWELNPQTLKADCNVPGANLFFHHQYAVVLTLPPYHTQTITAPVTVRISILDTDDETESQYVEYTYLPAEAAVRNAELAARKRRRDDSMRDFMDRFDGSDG

GST-Dm-Relish = target: T4, GST-Dm-Relish (Drosophila melanogaster, UniProt Q94527 99-473)
T4 sequence: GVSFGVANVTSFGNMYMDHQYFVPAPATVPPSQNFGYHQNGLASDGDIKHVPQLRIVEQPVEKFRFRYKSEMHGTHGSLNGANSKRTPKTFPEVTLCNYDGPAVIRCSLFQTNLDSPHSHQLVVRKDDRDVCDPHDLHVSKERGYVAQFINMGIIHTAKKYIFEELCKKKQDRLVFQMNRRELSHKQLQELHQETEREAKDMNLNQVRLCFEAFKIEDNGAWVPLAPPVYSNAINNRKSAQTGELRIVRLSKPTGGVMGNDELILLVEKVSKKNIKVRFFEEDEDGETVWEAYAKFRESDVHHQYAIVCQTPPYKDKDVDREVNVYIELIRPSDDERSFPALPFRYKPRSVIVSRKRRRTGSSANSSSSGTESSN

GST-Aq-NF-kB = target: T5, GST-Aq-NF-kB (Amphimedon queenslandica, UniProt A9Y5G7 2-389)
T5 sequence: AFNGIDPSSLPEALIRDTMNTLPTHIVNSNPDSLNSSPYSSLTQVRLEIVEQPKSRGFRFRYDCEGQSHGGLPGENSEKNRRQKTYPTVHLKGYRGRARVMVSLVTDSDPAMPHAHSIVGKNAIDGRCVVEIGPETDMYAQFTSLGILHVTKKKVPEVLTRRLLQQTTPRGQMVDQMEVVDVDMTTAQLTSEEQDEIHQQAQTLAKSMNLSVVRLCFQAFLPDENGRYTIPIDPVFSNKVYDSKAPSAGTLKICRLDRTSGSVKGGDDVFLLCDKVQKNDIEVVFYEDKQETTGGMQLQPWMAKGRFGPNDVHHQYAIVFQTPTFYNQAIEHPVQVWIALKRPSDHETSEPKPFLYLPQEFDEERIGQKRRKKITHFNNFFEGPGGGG

Sequence | binding signal (GST-Ap-NF-kB RHD) | binding signal [1] | binding signal (GST-Co-NF-kB) | binding signal (GST-Dm-Relish) | binding signal (GST-Aq-NF-kB)
CCGATTAACATCACAGTACCCCCTGATGTTAATCGGGTCTTGATTCGCTTGACGCTGCTG | 5.34 z-score | 2.85 z-score | 3.67 z-score | 1.94 z-score | 2.91 z-score
CCGATTAACATCAAATTCCCAGTTGATGTTAATCGGGTCTTGATTCGCTTGACGCTGCTG | 1.52 z-score | 3.74 z-score | 2.97 z-score | 4.29 z-score | 2.37 z-score
CCGATTAACATCAAAGTACCCCCTGATGTTAATCGGGTCTTGATTCGCTTGACGCTGCTG | 6.74 z-score | 4.38 z-score | 6.64 z-score | 4.39 z-score | 4.52 z-score
CCGATTAACATCATTCGGGAAAATGATGTTAATCGGGTCTTGATTCGCTTGACGCTGCTG | 1.48 z-score | 3.97 z-score | 3.01 z-score | 1.3 z-score | 2.01 z-score
CCGATTAACATCAGGGATTACCATGATGTTAATCGGGTCTTGATTCGCTTGACGCTGCTG | 3.4 z-score | 1.46 z-score | 1.11 z-score | 6.01 z-score | 3.67 z-score
CCGATTAACATCAGGCACCCCCCTGATGTTAATCGGGTCTTGATTCGCTTGACGCTGCTG | 5.14 z-score | 3.21 z-score | 2.79 z-score | 5.16 z-score | 4.88 z-score
CCGATTAACATCAGGGGAACACATGATGTTAATCGGGTCTTGATTCGCTTGACGCTGCTG | 4.8 z-score | 5.02 z-score | 6.41 z-score | 4.31 z-score | 4.1 z-score
CCGATTAACATCAGGGGCAACCCTGATGTTAATCGGGTCTTGATTCGCTTGACGCTGCTG | 2.71 z-score | 2.89 z-score | 2.31 z-score | 3.06 z-score | 5.52 z-score
CCGATTAACATCACCGCCCCCCCTGATGTTAATCGGGTCTTGATTCGCTTGACGCTGCTG | 3.91 z-score | 4.65 z-score | 3.8 z-score | 4.88 z-score | 4.3 z-score
CCGATTAACATCAGGGTATTTACTGATGTTAATCGGGTCTTGATTCGCTTGACGCTGCTG | 3.45 z-score | 5.05 z-score | 1.4 z-score | 7.1 z-score | 6.01 z-score
CCGATTAACATCAGGGGGGGTTATGATGTTAATCGGGTCTTGATTCGCTTGACGCTGCTG | 6.15 z-score | 3.92 z-score | 4.45 z-score | 6.55 z-score | 5.06 z-score
CCGATTAACATCAATTACCCCCCTGATGTTAATCGGGTCTTGATTCGCTTGACGCTGCTG | 5.96 z-score | 4.69 z-score | 6.96 z-score | 4.49 z-score | 5.14 z-score
CCGATTAACATCACGGAGTCCCCTGATGTTAATCGGGTCTTGATTCGCTTGACGCTGCTG | 6.33 z-score | 4.74 z-score | 2.46 z-score | 7.32 z-score | 4.65 z-score
CCGATTAACATCAGGGATTTCCATGATGTTAATCGGGTCTTGATTCGCTTGACGCTGCTG | 4.13 z-score | 3.8 z-score | 1.29 z-score | 7.94 z-score | 5.39 z-score
CCGATTAACATCAGGGAACTACATGATGTTAATCGGGTCTTGATTCGCTTGACGCTGCTG | 1.52 z-score | 1.1 z-score | 1.62 z-score | 8.31 z-score | 2.44 z-score
CCGATTAACATCAATTTCCCGCCTGATGTTAATCGGGTCTTGATTCGCTTGACGCTGCTG | 2.79 z-score | 3.63 z-score | 3.64 z-score | 1.31 z-score | 2.64 z-score
CCGATTAACATCACATTTTCCCATGATGTTAATCGGGTCTTGATTCGCTTGACGCTGCTG | 2.42 z-score | 3.68 z-score | 3.98 z-score | 1.33 z-score | 2.13 z-score
CCGATTAACATCACGGTATTTCCTGATGTTAATCGGGTCTTGATTCGCTTGACGCTGCTG | 1.56 z-score | 1.37 z-score | – | 3.77 z-score | 4.59 z-score
CCGATTAACATCACAAATTCCCATGATGTTAATCGGGTCTTGATTCGCTTGACGCTGCTG | 2.52 z-score | 4.43 z-score | 2.69 z-score | 4.72 z-score | 3.15 z-score
CCGATTAACATCAGGCATTTCCCTGATGTTAATCGGGTCTTGATTCGCTTGACGCTGCTG | 3 z-score | 5.12 z-score | 1.77 z-score | 1.97 z-score | 6.69 z-score
CCGATTAACATCAGAAATCCCGCTGATGTTAATCGGGTCTTGATTCGCTTGACGCTGCTG | 3.54 z-score | 2.85 z-score | 1.57 z-score | 4.94 z-score | 3.08 z-score
CCGATTAACATCAGGAAGGCCCCTGATGTTAATCGGGTCTTGATTCGCTTGACGCTGCTG | 2.9 z-score | 2.69 z-score | – | 4.9 z-score | 5.3 z-score
CCGATTAACATCAGGAAAAGCCCTGATGTTAATCGGGTCTTGATTCGCTTGACGCTGCTG | 2.12 z-score | 1.89 z-score | – | 4.12 z-score | 4.95 z-score
CCGATTAACATCAATGGGATTCCTGATGTTAATCGGGTCTTGATTCGCTTGACGCTGCTG | 1.54 z-score | 1.13 z-score | – | 7.4 z-score | 1.65 z-score
CCGATTAACATCACGGACTTCCCTGATGTTAATCGGGTCTTGATTCGCTTGACGCTGCTG | 2.56 z-score | 2.62 z-score | – | 7.44 z-score | 5.45 z-score
CCGATTAACATCAGAAAATTACCTGATGTTAATCGGGTCTTGATTCGCTTGACGCTGCTG | 2.06 z-score | 3.89 z-score | – | 4.45 z-score | 3.25 z-score
